Screening results: PubChem BioAssay, National Center for Advancing Translational Sciences (NCATS)
G9a inh = qHTS Assay for Inhibitors of Histone Lysine Methyltransferase G9a. Histone-lysine N-methyltransferase EHMT2 (Homo sapiens), Q96KQ7. G9a H3K9 monomethylation, AlphaScreen, 2 h. Potency, µM (series often up to 102 µM), for the others: at the highest dose activity, negative = inhibition, actives largely listed as inhibitors. 8.8% of 350,000 active. AID 504332, 2011; note: % is set by controls: 0 for no effect and ±100 for the full control effect; nearly all actives have a fitted effect of over 75% in size
Target sequence (Q96KQ7 913-1193 limits assumed): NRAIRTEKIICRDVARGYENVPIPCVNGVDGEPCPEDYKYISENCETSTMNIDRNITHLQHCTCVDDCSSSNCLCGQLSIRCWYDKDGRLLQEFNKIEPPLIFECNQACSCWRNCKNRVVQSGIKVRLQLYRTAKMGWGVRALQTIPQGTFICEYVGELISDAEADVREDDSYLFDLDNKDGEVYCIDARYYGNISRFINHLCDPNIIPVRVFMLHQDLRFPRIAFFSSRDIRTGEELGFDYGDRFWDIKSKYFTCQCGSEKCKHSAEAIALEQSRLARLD
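Step 1: enzyme (final 20 nM) with compound, 15 min RT. Step 2: substrate peptide 500 nM and SAM 20 uM, 2 h RT. Step 3: anti-H3K9me1 antibody and AlphaScreen beads, 10 min, then plate read.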
JMJD2A Tudor = qHTS Assay for Inhibitors of JMJD2A-Tudor Domain. Potency, µM (top dose mostly 114 µM), without a hit: top-dose activity change, negative = inhibition, actives largely listed as inhibitors. Lysine-specific demethylase 4A (Homo sapiens), O75164. AID 504339, 2011. AlphaScreen JMJD2A-Tudor / H3K4me3 peptide binding. 4.4% of 390,000 active; note: % is set by controls: 0 for no effect and ±100 for the full control effect; nearly all actives have a fitted effect of over 50% in size
HP1b chromo inh = HTS for Inhibitors of HP1-beta Chromodomain Interactions with Methylated Histone Tails. AlphaScreen HP1-beta / biotin-H3K9me3 peptide binding. Potency, µM (top dose mostly 114 µM), without a hit: top-dose activity change, negative = inhibition, actives largely listed as inhibitors. 0.56% of 390,000 active. AID 540317, 2011; note: nearly all actives have a fitted effect of over 70% in size
Target sequence (P83916 whole entry, looked up): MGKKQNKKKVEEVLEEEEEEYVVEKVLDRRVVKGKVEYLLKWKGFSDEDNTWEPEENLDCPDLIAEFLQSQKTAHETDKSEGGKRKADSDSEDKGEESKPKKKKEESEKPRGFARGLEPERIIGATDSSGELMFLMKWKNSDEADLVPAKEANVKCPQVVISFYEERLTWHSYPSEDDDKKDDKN
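Compound inhibition of the preformed complex between 50 nM HP1-beta and 50 nM biotinylated H3K9me3 peptide was read by AlphaScreen. Buffer was PBS pH 7.4 with 0.01% Tween-20. Incubations ran 30 min at room temperature, with 10 ug/mL donor/acceptor beads.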
BAZ2B inh = qHTS Assay for Inhibitors of BAZ2B | AID 504333, 2011 | 4.4% of 360,000 active | Potency, µM (highest dose often 114 µM), for the others: top-dose activity change, negative = inhibition, actives largely listed as inhibitors | AlphaScreen BAZ2B-H3K14Ac peptide displacement | Bromodomain adjacent to zinc finger domain protein 2B (Homo sapiens), Q9UIF8; note: % is set by controls: 0 for no effect and ±100 for the full control effect; nearly all actives have a fitted effect of over 60% in size
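Compounds, titrated to a top concentration of 110 uM, were incubated 30 min at room temperature with preformed BAZ2B/acetyl-K14 H3 peptide complex (50 nM each). Proximity signal was measured by AlphaScreen after 20 min with beads.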
L3MBTL1 block = qHTS Assay for the Inhibitors of L3MBTL1. Lethal(3)malignant brain tumor-like protein 1 (Homo sapiens), Q9Y468. 0.66% of 230,000 active. AlphaScreen L3MBTL1–H3K9me1 peptide binding. Potency, µM (highest dose often 57.1 µM), for inactives: top-dose activity, negative = inhibition, actives largely listed as inhibitors; note: % is set by controls: 0 for no effect and ±100 for the full control effect; nearly all actives have a fitted effect of over 60% in size
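Read-out is AlphaScreen signal from streptavidin donor and nickel chelate acceptor beads (10 ug/mL final each) bridging L3MBTL1 (50 nM) and biotinylated K9-monomethylated H3(1-15) peptide (75 nM), after 30 min compound exposure at room temperature.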
Sfp PPTase inh = qHTS Assay for Inhibitors of Bacillus subtilis Sfp phosphopantetheinyl transferase (PPTase). AID 1490, 2009. 3.5% of 310,000 active. Biochemical Sfp PPTase activity, qHTS. Potency, µM, inactives show largest response in the series, negative = inhibition, hits mostly inhibitors;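 note: the enzyme is Sfp with the accession as filed and its product quenches rhodamine fluorescence; 0% = enzyme reaction without inhibitor and -100% = no enzyme wells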
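Fluorescence-quenching assay: 15 nM Sfp-PPTase preincubated 15 min at room temperature with compound, then 5 uM rhodamine-CoA and 12.5 uM BHQ-2-labelled YbbR peptide added. Fluorescence (ex 525/em 598 nm) read at start and after 30 min; difference gives rate.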
The depositor's hits bear a star; ? = inconclusive; . = not tested or not shown; [ ] = dose if it differs, or a comment. A selection: hits, their analogues and other compounds. The true share with any hit is near 12%. Calls come from the whole dose curve; as a rule, active = well fitted curve in the direction sought with a large enough effect; inconclusive = small, poorly fitted or top-dose-only effect, or another doubt; inactive = no such curve, though single readings can be large; an effect the other way counts as inactive or inconclusive. Potency is the fitted concentration of half-maximal effect.

SMILES	G9a inh	JMJD2A Tudor	HP1b chromo inh	BAZ2B inh	L3MBTL1 block	Sfp PPTase inh
CCc1ccc(-c2cc(C)no2)cc1S(=O)(=O)N1CCN(c2ccc(F)cc2)CC1	27%	-14%	22%	?	.	-3%
C=CCNc1nnc(SC2CC(=O)N(c3ccc(OCCC)cc3)C2=O)s1 (stereo not given)	8.9µM*	35µM*	-24%	-4%	.	50µM*
Cc1ccc(-c2nc(C(=O)NCc3ccc(Cl)cc3)c3n2CCCCC3)cc1	6%[59 µM]	-7%	16%	4%	.	.
Cc1ccccc1C(=O)NNC(=O)Nc1ccccc1	6%	.	.	-3%	1%	16%
CCOc1cc2c3c(c1)C(C)=CC(C)(C)N3C(=O)C2=O	?	-27%	?	?	-4%	14%
Oc1c(CN2CCOCC2)cc(CN2CCOCC2)c(O)c1O	.	11µM*	6.3µM*	.	.	.
O=C(N/N=C/c1ccc(O)cc1O)C1CC1	.	-26%	35%	.	.	.
COCc1cc(C)nc(N2CCN(Cc3ccccc3)CC2)c1C#N	50µM*	7%	23%	34%	.	-3%
CCC(C(=O)NCCCN1CCOCC1)n1c2ccccc2c2nc(=O)cc(C)n21 (stereo not given)	.	-15%	33%	-4%	.	11%
COc1ccc(OC)c(NC(=O)NCCc2c[nH]c3ccccc23)c1	79µM*	-32%	-13%	?	.	6%
O=C(C1CC(=O)N(c2ccc3c(c2)OCCO3)C1)N1CCN(c2ccccc2)CC1 (stereo not given)	?	?	-17%	50µM*	?	4%
CC(=O)c1ccccc1OCCCCN1CCCCC1	25µM*	25µM*	?	?	-6%	1%
COc1ccc(N2CCN(C(=O)c3cc(=O)c4ccc(C)cc4o3)CC2)cc1	21%[0.501 µM]	-34%	2%	?	.	7%
Cc1ccc2sc(N(CCCN(C)C)C(=O)CN3C(=O)c4ccccc4C3=O)nc2c1C	50µM*	-36%	-13%	.	.	-8%
Cn1cccc1C(=O)N1CCC2(CC1)CCN(c1ccc(-c3ccccc3)cc1)CC2	-8%[12.7 µM]	.	.	.	.	1%
CC(=O)Nc1cccc(C)c1	-4%[0.501 µM]	-11%	39%	-5%	-7%	.
CCOC(=O)C1CCN(C(=O)c2cccc(C(=O)N3CCC(C(=O)OCC)CC3)c2)CC1	3%	5%	9%	1%	2%	8%
CCOC(=O)Cc1csc(NC(=O)/C=C/c2ccc(Cl)cc2)n1	-12%	-12%	40%	-21%	.	11%
COc1ccc(/C(C)=N/Nc2cccc(C(=O)O)c2)cc1OC	1.4µM*	-19%	31%	?	-15%	-1%
Cc1ccc(OCC(=O)c2ccc(Cl)s2)c([N+](=O)[O-])n1	50µM*	56µM*	-13%	50µM*	-30%	20µM*
Cc1cccc(C)c1OCc1nc2c3cnn(-c4cccc(F)c4)c3ncn2n1	-1%[59 µM]	3%	38%	3%	.	.
CCOc1ccc(/C=C2\NC(=S)NC2=O)cc1	45µM*	-19%[11.4 µM]	30%	-11%	-4%	14%
Cc1ccc(N2C(=O)CCC2=O)c(C)c1	.	-7%	17%	.	.	.
CCC1CCCCN1CCCNC(=O)c1ccc(CS(=O)(=O)c2ccc(Br)cc2)o1 (stereo not given)	3%	7%	37%	-3%	.	14%
O=C(Nc1nnc(C2=COCCO2)o1)c1cccc([N+](=O)[O-])c1	-21%	-15%	27%	79µM*	.	7%
SMILES	G9a inh	JMJD2A Tudor	HP1b chromo inh	BAZ2B inh	L3MBTL1 block	Sfp PPTase inh
O=C(N/N=C\c1cc(Br)c(Br)o1)c1cncc(Br)c1	0%[59 µM]	-13%	19%	-1%	2%	-13%
COc1cccc(-c2nnc(NC(=O)C(C)C)o2)c1	8.9µM*	?	40%	79µM*	-14%	13%
O=C(Nc1cc(Cl)ccc1-n1cncn1)c1ccc([N+](=O)[O-])o1	50µM*	-30%	-13%	-32%	-19%	.
COc1ccc(C(c2sc3nc(C)nn3c2O)N2CCC(C(N)=O)CC2)cc1OC (stereo not given)	50µM*	-3%	25%	8%	2%	5%
COc1cccc(C(c2sc3ncnn3c2O)N2CCc3ccccc3C2)c1 (stereo not given)	7.1µM*	-25%	-10%	-6%	-7%	-24%
CC[C@]12C(=O)N(C)C[C@H]([C@@H]3C(=O)N(Cc4ccccc4)C(=O)[C@@H]31)N2C(=O)c1ccc(C(F)(F)F)cc1	.	-13%	30%	.	.	.
O=C(NNC(=O)C1CC1)c1cccc([N+](=O)[O-])c1	18%	-10%	33%	-12%	.	21%
O=C(NCc1ccccc1)c1nc(-c2ccc(Cl)cc2)n2c1CCCCC2	14µM*	22µM*	-5%	13µM*	.	.
c1ccc2c(CSc3nnc(-c4ccncc4)o3)cccc2c1	50µM*	-13%	-6%	4%	-6%	?
CCCC(=O)N(Cc1cc(=O)[nH]c2ccccc12)c1ccc(C)cc1C	?	-17%	5%	3%	.	-7%
Cc1ccc(/C(=N/Nc2nc3ccccc3s2)C2=C(O)c3ccccc3C2=O)cc1	-12%	?	-18%	?	-7%	79µM*
Cc1noc(C)c1-c1nccc(N2CCN(C)CC2)n1	-20%[0.501 µM]	.	.	.	.	4%
CC(=O)Nc1ncc(N=Nc2cccc(C(F)(F)F)c2)s1	45µM*	-6%	21%	-18%	.	17%
CC(=O)O/C(=C\c1cn(C(C)=O)c2ccccc12)C(=O)O	35µM*	-1%	31%	?	.	-15%
Cc1cccc(-n2c(Cn3nc(C)c([N+](=O)[O-])c3C)n[nH]c2=S)c1	?	22µM*	-7%	12%[57.1 µM]	3%	-7%
Cc1ccc(C)c(Cn2c(=O)cc(C)c3c(C)nn(C)c32)c1	38%[59 µM]	25%	79%	18%	.	.
CC12CCC(=O)N1C(C(=O)Nc1ccc(Br)cc1Cl)CS2 (stereo not given)	-3%	-3%	31%	-9%	.	11%
